dFosB activator – activators of delta FosB homodimer, primary screen, biochemical, fluorescence polarization, TAMRA-CDK5 oligo, single point; Protein FosB (Mus musculus), P13346; purified delta FosB; percent of positive-control signal above neutral wells; activation, % at 25 µM; actives 0.99% (n = 340,000); AID 493131, 2011;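 active = mean activation above about 17%, with every replicate also reaching it, limit read from the data, passing the limit was not always enough; inconclusive = only one of the two conditions met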
Target sequence (P13346 whole entry, looked up): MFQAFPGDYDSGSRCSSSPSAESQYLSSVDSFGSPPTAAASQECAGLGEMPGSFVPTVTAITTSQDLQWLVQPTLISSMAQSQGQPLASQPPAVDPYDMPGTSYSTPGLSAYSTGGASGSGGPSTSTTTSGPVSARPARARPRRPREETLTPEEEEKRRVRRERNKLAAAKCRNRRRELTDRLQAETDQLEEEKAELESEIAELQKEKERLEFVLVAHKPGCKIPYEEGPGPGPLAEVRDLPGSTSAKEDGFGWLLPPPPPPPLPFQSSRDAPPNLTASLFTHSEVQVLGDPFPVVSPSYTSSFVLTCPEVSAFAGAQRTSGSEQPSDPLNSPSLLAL
HSF1 inh – HSF1 inhibitors in luciferase reporter cells, primary screen, cell-based, NIH3T3, luminescence | actives 0.77% (n = 300,000) | activity change, negative = inhibition, % at 7.5 µM (by protocol) | NIH3T3-HGL HSE-luciferase, MG132-induced, luminescence 8 h; stronger effect = lower value;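 active = more than half of replicate wells show activity change below -50%, luminescence cut by over half; inconclusive = some wells, but at most half, below -50%; inactive = no replicate well below -50%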;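 note: luciferase reports HSF-1 transcriptional activity via heat shock element; 0% = median of DMSO wells and -100% = zero luminescence signal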
HSF-1 act – HSF-1 activators, primary screen, NIH3T3-HGL cells, MG132 stress, luminescence, single point. actives 1.7% (n = 300,000). activation, % at 9 µM. NIH3T3-HGL HSF-1 luciferase reporter, 8 h; 100% = twice DMSO control signal;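 active = mean replicate activation of at least 50% with a set share of replicates each reaching 50%; inconclusive = only one of those two conditions met; inactive = mean below 50% and too few replicates reaching it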;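 note: 0% = median of the neutral control wells and 100% = twice that signal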
Platelet DG rel – inhibitors of platelet dense granule secretion, primary screen, cell-based, MLPCN, human platelets. human platelet-rich plasma, SFLLRN dense granule ATP release, luminescence. inhibition, %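 (compounds screened at 7.5 µM in platelet-rich plasma)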. actives 0.22% (n = 300,000). AID 1663, 2009;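 active = mean replicate score, as percent of positive control, at or above 50; inconclusive = mean below 50 but at least one replicate at or above 50; inactive = mean and every replicate below 50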
MPTP block – mitochondrial permeability transition pore inhibitors, primary screen, biochemical, isolated mouse mitochondria, absorbance; actives 1.4% (n = 360,000); Ca2+ swelling absorbance, 30 min; AID 602449, 2012; inhibition, % at 10 µM;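 active = inhibition of 50% or more, scaled per plate between neutral and stimulator controls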;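 note: 0% = DMSO wells given calcium and 100% = 1 mM EGTA wells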
HSP90 inh – HSP90 inhibitors, primary screen, cell lysate, luminescence. inhibition, % at 5.6 µM. AID 1789, 2009. actives 0.91% (n = 290,000). Heat shock protein HSP 90 (rabbit reticulocyte lysate; luciferase refolding). Rabbit reticulocyte lysate, luciferase refolding luminescence, 3 h;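 active = inhibition above the screen-wide mean plus 3 SD, computed separately per campaign, cut at about 16% in these data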;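 note: 0% = DMSO wells and 100% = 60 µM geldanamycin wells; inhibitors lower the luminescence because luciferase stays unfolded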
Starred values were filed as active, the others as inactive; ? = inconclusive; / = no result shown. Compounds with a hit are over-represented: about 4.9% of the library has one in this group of screens.

SMILES | dFosB activator | HSF1 inh | HSF-1 act | Platelet DG rel | MPTP block | HSP90 inh
O=C1CSC(c2cn(-c3ccccc3)nc2-c2ccc3c(c2)OCCO3)N1CCN1CCOCC1 (stereo not given) | -0.5 | 13.8 | 57.9* | 55.4* | -1.5 | 3.3
Cc1c(C(=O)NNC(=S)Nc2ccc(S(N)(=O)=O)cc2)oc2ccccc12 | -2.0 | 3.8 | 2.7 | -3.8 | -0.8 | 4.3
CC1SC(c2cccc(Cl)c2)NC1=O (stereo not given) | 4.9 | -1.7 | 10.3 | 0.5 | 3.2 | 1.1
CCCCNc1nc2c(c(=O)n(C)c(=O)n2C)n1CCC | 0.7 | -2.7 | -5.2 | 21.8 | -0.8 | /
Cc1cc(OCC(=O)NCC(C)C)cc(C)c1Br | -0.4 | 8.8 | 6.3 | 0.4 | -1.3 | 2.3
NC(=O)c1ccc(C(F)(F)F)n(Cc2cccc(Cl)c2)c1=O | -5.2 | 24.9 | 64.4* | 0.1 | -0.7 | 2.2
CC(=O)Nc1ccc(NC(=O)Cn2c(-c3ccc(F)cc3)cnc2SCC(=O)Nc2c(C)cccc2C)cc1 | 64.3* | / | / | -0.7 | 1.1 | -1.6
COc1ccc(NC(=O)CCCn2c(=O)oc3ccccc32)cc1Cl | -3.2 | 38.3 | 62.3* | -0.2 | 5.1 | -0.8
COc1ccc(C(=O)c2c(C(F)(F)F)oc3c2C(=O)c2ccccc2C3=O)cc1 | -3.3 | -93.6* | -93.8 | 1.6 | -3.9 | 13.2
CC1CCCN(S(=O)(=O)c2cccc(C(=O)NCCCN3CCCC3=O)c2)C1 (stereo not given) | / | / | / | / | -0.7 | /
O=C(Nc1ccccn1)c1ccc2ccccc2n1 | -28.6 | 37.2 | 74.3* | 6.3 | 0.4 | 4.9
O=C(Nc1ccc(N2CCOCC2)cc1)c1ccncc1 | 7.5 | -3.0 | -2.0 | 28.5 | -0.1 | 0.9
Cc1cc(NC(=O)C(C)C)ncc1NC(=O)c1cccc(F)c1 | 3.4 | 1.7 | 3.9 | -0.3 | -1.1 | -2.5
COCCCNC(=O)c1cc(-c2cccnc2)nc2ccccc12 | -3.3 | -6.1 | -2.2 | 1.7 | 0.6 | -6.3
O=C(CNC(=O)C1CCCCC1)NC1=NCCS1 | -0.5 | -88.3* | -90.3 | 3.2 | -1.6 | -1.4
CCC(C)(C)c1ccc(OC(=O)c2cccnc2Cl)cc1 | -0.6 | 24.5 | 59.1* | 5.8 | 1.9 | 4.4
COc1ccc(NC(=O)CN(C)C(=O)c2ccc(N3CCCCCC3)c([N+](=O)[O-])c2)cc1 | -7.6 | 22.7 | 66.6* | -7.3 | 0.2 | /
CN(c1nc(-c2ccc(Br)cc2)cs1)C1CCS(=O)(=O)C1 (stereo not given) | -4.4 | 23.0 | 45.5 | -0.8 | -3.3 | -4.0
Cc1ccc(NC(=O)C2(c3ccccc3)CC2(Cl)Cl)cc1C (stereo not given) | 4.0 | 0.4 | 12.4 | -3.2 | 21.2 | -1.2
Cc1nn(C)cc1/C=N\NC(=O)c1ccc2c(c1)c(C)c(C)n2Cc1ccccc1 | -13.8 | 98.6 | 127.6* | 8.0 | -2.1 | 5.5
CN1CCN(S(=O)(=O)c2ccc(NC(=S)NC(=O)C(C)(C)C)cc2)CC1 | -6.7 | / | / | -4.6 | 1.8 | -8.4
Cc1ccc(O)c(N=Nc2ccccc2)n1 | 6.3 | 21.6 | 36.9 | 77.2* | -2.5 | /
COc1ccc(C)cc1NC(=O)CSc1nnc(COc2ccc(Cl)cc2)n1Cc1ccco1 | -8.2 | 49.6 | 106.6* | -0.5 | 3.7 | 3.7
Cc1nnc(SCC(=O)NC(C)(C)C)n1NCc1c(F)cccc1Cl | 3.6 | -2.8 | -11.7 | 2.6 | 0.0 | 1.7
COc1cc(C(c2sc3nc(C)nn3c2O)N2CCOCC2)cc(OC)c1OC (stereo not given) | 4.0 | -3.0 | -2.9 | 67.1* | -1.0 | 1.5
SMILES | dFosB activator | HSF1 inh | HSF-1 act | Platelet DG rel | MPTP block | HSP90 inh
Cc1ccc2[nH]cc(CCNC(=O)c3ccco3)c2c1 | -4.8 | -68.4* | -76.1 | -39.4 | 1.4 | -5.5
CCOC(=O)c1c(CSC(=N)N)n(C)c2cc(Br)c(OC(C)=O)cc12 | 13.3 | -12.6 | 3.7 | 21.3 | -0.4 | 0.6
CCCc1cc(N2CCOCC2)n2ncc(-c3ccccc3)c2n1 | -16.6 | -15.6 | -3.2 | -3.7 | -0.4 | 16.6*
Cc1nc(-c2cccc(NC(=O)c3ccc(-n4cccn4)cc3)c2)cs1 | -27.7 | / | / | / | -0.8 | /
CSc1nsc(SCC(=O)Nc2ccc3c(c2)OCCO3)n1 | -2.4 | 24.3 | 54.8* | 1.4 | 1.5 | 3.5
CCC(C)(C)NC(=O)C(c1ccc(C)cc1)N(Cc1cccs1)C(=O)c1ccc2c(c1)OCCO2 (stereo not given) | -5.8 | 22.5 | 55.2* | -1.3 | 0.7 | -0.7
Cc1ccc(Cn2ccc(NC(=O)c3nn(C)cc3[N+](=O)[O-])n2)cc1 | -1.5 | 55.6 | 75.8* | -1.6 | 0.0 | 4.4
CCOc1cc(CNc2ccc3c(c2)OCCO3)cc(Br)c1OCC(N)=O | -0.9 | -73.5* | -76.0 | -2.4 | 1.6 | -2.2
Cc1cccc(Nc2cc(C)c3c(O)cccc3n2)c1C | 42.7* | 4.9 | 3.6 | -21.1 | 15.8 | -3.4
COc1ccc(C(c2nnnn2Cc2ccccc2)N2CCN(C/C=C/c3ccccc3)CC2)cc1 (stereo not given) | / | / | / | / | 2.2 | /
C#CCOCCOCCOCCNc1nc(N2CCN(C(=O)C(Cc3cc4ccccc4[nH]3)n3cc(C(N)Cc4ccc(O)cc4)nn3)CC2)nc(N2CCN(C(=O)C(Cc3cc4ccccc4[nH]3)n3cc(C(N)Cc4ccc(O)cc4)nn3)CC2)n1 (stereo not given) | / | -5.5 | -21.7 | 15.4 | / | 23.0*
NC(=O)c1nsc(C(=O)N(c2cccc(F)c2)C(C(=O)NC2CCCC2)c2ccco2)c1N (stereo not given) | 14.4 | -81.2* | -84.2 | 3.7 | -0.8 | -1.9
c1coc(CNc2nc3ccccc3s2)c1 | 0.1 | 30.1 | 79.8* | -3.3 | 1.4 | 12.3
Cc1ccc(N(CC(=O)NCc2ccc(Cl)cc2)S(C)(=O)=O)cc1 | -7.6 | 10.3 | 34.1 | -3.2 | 3.4 | -1.4
CCOC(=O)C1CCN(C(=O)c2ccc(S(=O)(=O)Nc3ccccc3OC)cc2)CC1 | -2.6 | / | / | / | 0.8 | /
O=C(Cn1ncc2c([nH]c3ccccc32)c1=O)Nc1cccnc1 | 4.9 | -2.6 | -13.7 | -5.0 | -2.2 | -1.5
COc1ccc(OCC(=O)Nc2cc(-c3nn4c(C)nnc4s3)ccc2C)cc1 | -1.1 | -7.0 | 4.9 | 0.0 | -1.6 | 0.3
COc1ccc(C(=O)Nc2ccc(S(=O)(=O)N3CCCC3)cc2)cc1 | 0.9 | -0.5 | 4.1 | -4.8 | -0.6 | -1.1
CCOC(=O)C1(Cc2ccccc2)CCCN(C(=O)COc2ccccc2OC)C1 (stereo not given) | / | / | / | / | -1.6 | /
CC(C)N(Cc1ccccc1)C(=O)COC(=O)/C=C/c1cnc2ccccc2n1 | -1.6 | 22.7 | 62.8* | -3.4 | -1.4 | 4.5
CCN(CC)CCOC(=O)c1ccc(N)cc1 | -7.6 | -78.3* | -80.5 | -0.8 | 0.3 | -4.8
CC1(c2nnnn2-c2ccc3c(c2)OCCO3)CCC(=O)N1CC1CCCCC1 (stereo not given) | / | / | / | / | 0.2 | /

From PubChem BioAssay
